# Compound activity as filed in PubChem BioAssay.
# DT40 TDP1 CPT – growth inhibition of DT40 Tdp1-/-;hTDP1 cells with camptothecin (screen for TDP1 inhibitors); chicken DT40 Tdp1-/-;hTDP1 cells + 20 nM CPT, ATP luminescence, 48 h; Potency, µM (top dose mostly 46.2 µM), for inactives: top-dose activity change, negative = growth inhibition, hits mostly inhibitors; 420,000 tested, 12% active; AID 686979; note: potency is the fitted concentration of half-maximal effect; nearly all actives have a fitted effect of over 55% in size
#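 Cell growth measured by CellTiter-Glo luminescence after a minimum 48 h, 37 C compound exposure with 20 nM CPT in Tdp1-knockout DT40 cells stably expressing hTDP1, seeded 400/well; qHTS titration format.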
# Giardia killer – kills Giardia lamblia; activity change, % at 7.66 µM, hits read low; Giardia lamblia trophozoite viability; 340,000 tested, 0.15% active; AID 540267; in the data active = activity change below about -80%; inconclusive = between about -30% and that limit;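 note: parasites exposed to compound for two days anaerobically before the ATP read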
#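 Viability, read as ATP luminescence: trophozoites at 100 cells/well, compound added, 48 hrs anaerobic at 37 deg C, then 15-30 min room-temperature development before reading.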
# IL-1B inflam inh – inflammasome signaling inhibition, IL-1 beta readout. THP-1 LPS/ATP IL-1B secretion, AlphaLISA, 16 h; active compounds read low. activity change, % at 57.5 µM. 360,000 tested, 4.7% active. AID 743279; in the data active = activity change below about -50%; inconclusive = mostly about -30% to -49%
#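 Secreted IL-1B measured by AlphaLISA bead assay after 16 h compound exposure of THP-1 cells; compounds (final up to 57.5 uM) added 1 h before LPS (250 ng/mL) and ATP (1.25 mM) stimulation; lower signal means less secretion.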
# DT40 TDP1 no CPT – qHTS for Inhibitors of human tyrosyl-DNA phosphodiesterase 1 (TDP1): qHTS in cells in absence of CPT | Potency, µM (top dose mostly 46.2 µM), without a hit: at the top dose activity change, negative = growth inhibition, actives largely listed as inhibitors | 420,000 tested, 15% active | DT40 Tdp1-/- hTDP1 cells, no CPT, ATP luminescence, 48 h | AID 686978, 2013; note: potency is the fitted concentration of half-maximal effect; nearly all actives have a fitted effect of over 55% in size
#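 Chicken DT40 Tdp1-/- cells complemented with human TDP1, screened without camptothecin (DMSO vehicle only), 400 cells/well. Compounds pin-transferred, cells incubated at 37 °C for at least 48 hr. Growth read as ATP-dependent luminescence (CellTiter-Glo, 30 min at RT).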
# TDP1 inh – TDP1 (human) enzyme inhibition | Q9NUW8 | recombinant TDP1, AlphaScreen DNA substrate cleavage | Potency, µM (series often up to 130 µM), for inactives: top-dose activity change, negative = inhibition, hits mostly inhibitors | 350,000 tested, 0.28% active | AID 485290; note: potency is the fitted concentration of half-maximal effect; nearly all actives have a fitted effect of over 40% in size
# Target sequence (Q9NUW8 whole entry, looked up): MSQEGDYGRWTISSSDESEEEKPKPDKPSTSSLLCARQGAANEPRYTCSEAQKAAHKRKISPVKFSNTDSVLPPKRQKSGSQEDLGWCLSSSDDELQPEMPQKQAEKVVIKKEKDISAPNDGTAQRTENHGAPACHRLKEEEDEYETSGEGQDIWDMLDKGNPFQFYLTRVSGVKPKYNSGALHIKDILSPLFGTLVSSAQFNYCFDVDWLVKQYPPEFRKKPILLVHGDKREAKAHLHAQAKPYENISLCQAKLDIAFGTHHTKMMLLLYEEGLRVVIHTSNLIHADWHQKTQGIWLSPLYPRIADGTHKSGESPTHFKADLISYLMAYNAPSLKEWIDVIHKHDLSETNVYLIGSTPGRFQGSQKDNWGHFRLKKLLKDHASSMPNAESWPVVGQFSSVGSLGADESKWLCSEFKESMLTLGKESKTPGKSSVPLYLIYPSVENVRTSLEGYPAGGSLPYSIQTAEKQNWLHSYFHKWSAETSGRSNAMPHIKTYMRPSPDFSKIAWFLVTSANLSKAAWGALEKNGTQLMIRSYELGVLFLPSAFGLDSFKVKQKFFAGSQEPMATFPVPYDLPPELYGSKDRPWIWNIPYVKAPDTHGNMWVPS
#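 E. coli-derived human Tdp1, 1 nM final. Cpd preinc 15 min RT; substrate 15 nM final, 5 min RT; AS bead mix 10 ug/ml final, 10 min RT. Signal loss = tyrosine-FITC cleavage. No-enzyme wells = max signal.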
# ELG1 repair inh – blocks ELG1-dependent DNA repair in HEK293T cells; HEK293T ELG1-luciferase reporter, luminescence, 16 h; DNA damage induced by 5-fluorouridine; Potency, µM (doses to about 46.1 µM), inactives show at the top dose activity change, negative = inhibition, hits mostly inhibitors; 330,000 tested, 2.3% active; AID 504467; note: potency is the fitted concentration of half-maximal effect; nearly all actives have a fitted effect of over 55% in size
#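 Step one: seed 2,000 cells per well. Step two: pin-transfer compound or DMSO alongside 5-fluorouridine. Step three: incubate 16 hr, 37 °C, 5% CO2. Step four: add ONE-Glo, wait 30 min, read luminescence.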
# * = called active by the depositor; i = inactive; ? = inconclusive; . = no result shown; [ ] = another dose, or the depositor's remark. The list is not random: actives were taken first. Their share in the collection is about 19%. Unless noted, calls come from the whole dose curve; as a rule, active = well fitted curve in the direction sought with a large enough effect; inconclusive = small, poorly fitted or top-dose-only effect, or another doubt; inactive = no such curve, though single readings can be large; an effect the other way counts as inactive or inconclusive. % is set by controls: 0 for no effect and ±100 for the full control effect.
SMILES,DT40 TDP1 CPT,Giardia killer,IL-1B inflam inh,DT40 TDP1 no CPT,TDP1 inh,ELG1 repair inh
O=C(c1ccc2c(c1)OCO2)C1CCCN(Cc2ccc3cccc(F)c3n2)C1 (stereo not given),?,2,-28,21µM*,-1%,-9%
Cc1ccc(C)c(N2CCN(CCCNC(=O)Cn3cccc3C(=O)c3ccccc3C)CC2)c1,2.6µM*,11,-114*,2.6µM*,3%,?
O=C(O)c1ccc(/C=C/c2ccc3cccc(O)c3n2)cc1,-11%,-23,12,18µM*,-13%,?
COc1ccc(-c2cc(C(=O)N(C)CC(=O)Nc3cccc(F)c3)c3ccccc3n2)cc1,16µM*,6,-56*,?,-6%,?
O=C(NCc1cccc(F)c1)c1cccc2c1C(=O)c1ccc(N3CCCC3)cc1S2(=O)=O,?,-8,0,12µM*,1%,?
O=[N+]([O-])c1cc(Br)c(OCc2nnc(-c3ccccc3)o2)c(Br)c1,-30%,-16,-13,?,1%,0%
O=C1NC(=S)N/C1=C/c1ccc(-c2c(Br)cc([N+](=O)[O-])cc2Br)o1,.,.,.,.,.,-1%
Cc1n(Cc2ccccc2)c2cc([N+](=O)[O-])ccc2[n+]1Cc1ccccc1,?,19,-14,21µM*,.,-8%
COc1ccc(/C(N)=N/OC(=O)c2c(-c3ccccc3Cl)noc2C)cc1OC,21µM*,16,-91*,?,5%,-17%
COc1ccc(CNS(=O)(=O)c2cc(-c3cc(C)no3)ccc2C)cc1OC,-26%,-14,-4,-21%,1%,23µM*
O=[N+]([O-])c1cc(C(F)(F)F)cc([N+](=O)[O-])c1NN=C1CCCCC1,?,2,-1,23µM*,11%,20%
COc1ccc(CNC(=S)Nc2cc(C)ccc2C)cc1,?,4,8,18µM*,5%,-1%
CCOC(=O)c1ccc(NC(=O)Cn2cccc2)cc1,15µM*,-2,12,16µM*,7%,?
CCCC1(c2ccccc2)NC(=O)N(CC(=O)Nc2cc(OC)cc(OC)c2)C1=O (stereo not given),0%,16,-6,?,7%[0.0935 µM],-20%
O=C(NCC(c1ccc(Cl)cc1)N1CCCCC1)c1ccc(F)cc1 (stereo not given),13µM*,.,.,13µM*,6%,.
Cc1nn(C)c(Oc2ccc(Cl)cc2)c1C(=O)Nc1ccc(F)cc1F,?,-18,-10,7.3µM*,0%,-7%
O=C(CCCC1=NS(=O)(=O)c2ccccc2N1)N1CCN(c2ccccc2)CC1,?,14,-4,?,6%,?
CCCC[C@@H]1CCCO[C@@](C(=O)NCCOC)(C(F)(F)F)C1,.,-9,.,.,6%,.
O=C(Nc1cccc(Cl)c1Cl)c1cc(S(=O)(=O)NCCc2ccccc2)ccc1F,?,14,-6,?,-3%,-13%
COC(=O)c1c(NC(=O)c2ccc(N(C)S(=O)(=O)c3ccc(C)cc3)cc2)sc2c1CCCC2,-16%,-4,3,?,-3%,-13%
CCCCCCNC(=O)n1cc(F)c(=O)[nH]c1=O,11µM*,.,.,15µM*,9%[56.1 µM],.
Cc1ccn(CC(=O)N2CCCC(N3CCN(c4ccc(F)cc4)CC3)C2)n1 (stereo not given),-7%,6,0,17%,.,3%
CCc1cccc(NC(=O)Cn2ncc3c([nH]c4ccc(C)cc43)c2=O)c1,-1%,.,.,4%,5%,.
COc1ccc(Cl)cc1NC(=O)CN(C)CC(=O)Nc1cc(OC)c(OC)c(OC)c1,5.8µM*,14,0,4.1µM*,.,18µM*
CCC(C)NC(=O)c1nn(-c2ccc(C)cc2)c(=O)n(C)c1=O (stereo not given),-6%,.,.,-11%,2%,.
SMILES,DT40 TDP1 CPT,Giardia killer,IL-1B inflam inh,DT40 TDP1 no CPT,TDP1 inh,ELG1 repair inh
O=C(CCNc1ccc(Cc2ccncc2)cc1)c1ccc([N+](=O)[O-])cc1,23µM*,-11,-17,?,11%,-4%
Cc1cccc(C)c1Nc1ncnc(N)c1[N+](=O)[O-],0%,-6,32,-15%,-1%,15%
CC(C)C(=O)NCC1CCC2(CCN(Cc3ccc(-c4cccc(Cl)c4)o3)CC2)O1 (stereo not given),-24%,.,.,?,.,.
CCN1C(=O)c2cccc3c(S(=O)(=O)NCc4ccccc4)ccc1c23,?,2,-26,?,-6%,?
Cc1cccc(NNC(N)=S)c1,?,-2,11,?,1%,1%
Cc1cccc(C(O)(C(=O)NNc2ccc3ccccc3n2)c2cccc(C)c2)c1,6.5µM*,20,22,6.5µM*,0%,-2%
COc1ccccc1NC(=O)CN1C(=O)c2cccc3cccc1c23,?,.,.,18µM*,-2%,.
COc1ccc(N(CC(=O)Nc2ccc(F)c(F)c2)S(=O)(=O)c2c(C)n[nH]c2C)cc1,-6%,-14,0,6%,-7%,-4%
O=C(c1cc(-c2ccncc2)nc2ccccc12)N1CCOCC1,0%,-6,-2,-19%,-2%,?
COC(=O)CCN1CCC(c2cc(-c3cccc(C(F)(F)F)c3)n[nH]2)CC1,-7%,29,4,-23%,.,20%
CC(=O)c1cccc(NC(=O)c2cc3nc(-c4ccc(Br)cc4)cc(C(F)(F)F)n3n2)c1,6.5µM*,.,.,6.5µM*,-3%,.
CN(C)CCCN(C(=O)c1sc2ccccc2c1Cl)c1nc2c(F)cccc2s1,-23%,-21,-8,?,8%,?
O=C1C(NS(=O)(=O)c2cccs2)=C(N2CCOCC2)C(=O)c2ccccc21,?,-16,10,?,5%,-5%
COc1cc(OC)c(NC(=O)CSCc2nc(-c3ccc(OC)c(OC)c3)no2)cc1Cl,?,.,.,?,-2%,.
CO[C@H]1[C@H](NC(=O)c2ccsc2)c2ccccc2C12CCN(Cc1cc(Cl)ccc1O)CC2,-5%[9.04 µM],.,.,-7%,.,.
C=C(C)CNC(=S)NN=C1c2ccccc2-c2ccccc21,?,-4,-22,?,9%,-12%
CCc1ccc(NC(=O)N2CC=C(c3c[nH]c4ccccc34)CC2)cc1,5.8µM*,.,.,5.2µM*,2%,.
